Bioassay records as filed in PubChem.
697 NFkB inh – inhibitors of PMA/ionomycin-induced NF-kB reporter, 697 cells, primary screen, B-cell NF-kB inhibitor project, cell-based, luminescence, uHTS; inhibition, % at 4 µM; 330,000 compounds, 0.33% hits; 697 B-cell NF-kB luciferase reporter, 16 h; AID 435022, 2010; in the data active = inhibition above about 35%
Gli-Sufu block – Gli-Sufu pathway antagonists, primary screen, luciferase luminescence, Sufu-KO-LIGHT cells, uHTS; inhibition, % at 5 µM; Sufu-KO-LIGHT fibroblasts, Gli luciferase reporter luminescence; AID 588413, 2011; 340,000 compounds, 0.74% hits;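 active = inhibition above about 55%, limit read from the data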
Jurkat NFkB inh – inhibitors of induced NF-kB luciferase reporter, primary screen, TCR NF-kB activation inhibitor project, cell-based, luminescence, uHTS; inhibition, % at 4 µM; Jurkat, PMA/ionomycin-induced NF-kB luciferase reporter; 330,000 compounds, 0.53% hits; AID 435003, 2010; in the data active = inhibition above about 50%
TAG inh – inhibitors of triacylglycerol accumulation, primary screen, cell-based, uHTS, fluorescence, H9c2; 230,000 compounds, 0.66% hits; inhibition, % at 12.5 µM; H9c2 cells, Nile Red lipid (TAG) fluorescence; cells loaded with 200 µM oleic acid;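 active = pattern-corrected inhibition of lipid staining of at least 50% with the nuclear-stain viability signal not falling by more than 50%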
Cardio protect – cardioprotection against H2O2-induced cell death, primary screen, uHTS, H9c2 cells, ATPLite luminescence; H9c2 cardiomyocytes, H2O2 injury protection, 2 h; protection from H2O2 cell death, % at 20 µM; 360,000 compounds, 0.63% hits;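 active = compounds giving at least 50% protection of heart cells from peroxide-induced death in the single-dose screen, raw or plate-pattern-corrected value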
COUP-TFII inh – NR2F2 transcriptional activity inhibitors, primary screen, cell-based, luciferase reporter, HEK293T, luminescence; COUP transcription factor 2 (Homo sapiens), P24468; HEK293T NGFI-A luciferase reporter; inhibition, % at 8.6 µM; 370,000 compounds, 0.7% hits;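 active = inhibition above a per-plate cutoff, mean inhibition of test wells between control levels plus 3 SD, cut at about 38% in these data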;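 note: cells cotransfected with COUP-TFII expression vector driving the NGFI-A reporter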
Target sequence (P24468 whole entry, looked up): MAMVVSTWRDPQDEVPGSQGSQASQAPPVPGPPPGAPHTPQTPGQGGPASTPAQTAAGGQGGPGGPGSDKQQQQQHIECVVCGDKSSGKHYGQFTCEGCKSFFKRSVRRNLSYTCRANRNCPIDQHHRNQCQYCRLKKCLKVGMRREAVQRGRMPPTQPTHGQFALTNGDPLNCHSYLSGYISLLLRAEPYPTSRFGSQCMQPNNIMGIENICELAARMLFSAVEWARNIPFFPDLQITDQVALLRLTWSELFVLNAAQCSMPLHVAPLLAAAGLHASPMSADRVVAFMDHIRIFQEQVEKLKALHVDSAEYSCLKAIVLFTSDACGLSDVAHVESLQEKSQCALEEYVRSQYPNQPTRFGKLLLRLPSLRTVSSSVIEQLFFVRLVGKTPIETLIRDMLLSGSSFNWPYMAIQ
Numbers stand for hits. Rows were chosen to be rich in hits. Some 2.6% of all compounds tested hit in one or more screens of this group.

Results for CCCCN1CC(COCc2ccccc2)Oc2cccc(OCCN3C(=O)[C@@H]4[C@H](C3=O)C3C=C[C@H]4C3)c2S1(=O)=O (stereo partly drawn) ?
Gli-Sufu block: inactive; TAG inh: inactive; Cardio protect: 70.8; COUP-TFII inh: inactive

How did O=C1C(NS(=O)(=O)c2cccs2)=C(N2CCN(c3cccc(Cl)c3)CC2)C(=O)c2ccccc21 do in these assays?
697 NFkB inh: inactive; Gli-Sufu block: inactive; Jurkat NFkB inh: inactive; TAG inh: 50.4; Cardio protect: inactive; COUP-TFII inh: inactive

How did COc1cc(OC)cc(-c2sc3ccc(OC)cc3c2C#CCO)c1 do in these assays?
697 NFkB inh: inactive; Gli-Sufu block: inactive; Jurkat NFkB inh: inactive; TAG inh: inactive; Cardio protect: inactive; COUP-TFII inh: inactive

How did O=C(CN1C(=O)CCC1=O)Nc1nc(-c2ccccn2)cs1 do in these assays?
697 NFkB inh: inactive; Gli-Sufu block: inactive; Jurkat NFkB inh: inactive; TAG inh: inactive; Cardio protect: 52.5; COUP-TFII inh: inactive

Results for COc1cccc(/C=N\NC(=O)C2C(=O)NCC2c2ccccc2)c1O (stereo not drawn) ?
697 NFkB inh: inactive; Gli-Sufu block: inactive; Jurkat NFkB inh: inactive; TAG inh: inactive; Cardio protect: 72.5; COUP-TFII inh: inactive

How did CSc1cccc(NC(=S)N(CCCN2CCCC2)Cc2cccn2Cc2ccc(Cl)cc2)c1 do in these assays?
697 NFkB inh: inactive; Gli-Sufu block: inactive; Jurkat NFkB inh: inactive; TAG inh: 57; Cardio protect: inactive; COUP-TFII inh: inactive

What do the screens show for `COc1ccc(S(=O)(=O)N(CCCN2CCCC2=O)Cc2cc3cc(C)c(C)cc3[nH]c2=O)cc1`?
Gli-Sufu block: inactive; TAG inh: inactive; Cardio protect: 47; COUP-TFII inh: inactive

How did O=c1cc(-c2ccncc2)oc2c1ccc1ccccc12 do in these assays?
697 NFkB inh: inactive; Gli-Sufu block: inactive; Jurkat NFkB inh: inactive; TAG inh: inactive; Cardio protect: 66; COUP-TFII inh: inactive

What do the screens show for `COC(=O)[C@]1(CNC(C)=O)CC(=O)N(Cc2ccc(Cl)cc2)[C@@H]1c1ccc(OC)cc1`?
COUP-TFII inh: inactive

What do the screens show for `CC1CCN(Cc2nc3c(c(=O)n(C)c(=O)n3C)n2CCCc2ccccc2)CC1`?
697 NFkB inh: inactive; Gli-Sufu block: inactive; Jurkat NFkB inh: inactive; TAG inh: inactive; Cardio protect: 56; COUP-TFII inh: inactive

What do the screens show for `COc1ccc(C=NNc2nc3c([nH]2)c(=O)n(C)c(=O)n3C)cc1`?
Gli-Sufu block: inactive; TAG inh: inactive; Cardio protect: 73; COUP-TFII inh: inactive

Results for CCCC1CCC2(CCCN2CCOC(=S)NCc2cccc(C)c2)CC1 (stereo not drawn) ?
COUP-TFII inh: inactive

How did Oc1c(Cl)cc(Cl)cc1C=Nc1ccc(N2CCOCC2)cc1 do in these assays?
697 NFkB inh: inactive; Gli-Sufu block: inactive; Jurkat NFkB inh: inactive; Cardio protect: 65.3; COUP-TFII inh: inactive

Results for Nc1cc2[nH]c(=O)c3ccccc3c2cc1[N+](=O)[O-] ?
Gli-Sufu block: inactive; TAG inh: inactive; Cardio protect: 81; COUP-TFII inh: inactive

What do the screens show for `Cc1ccc(-c2[nH]c3cc(C(N)=O)ccc3c(=O)c2O)cc1`?
697 NFkB inh: inactive; Gli-Sufu block: inactive; Jurkat NFkB inh: inactive; TAG inh: inactive; Cardio protect: 63; COUP-TFII inh: inactive

How did O=S(=O)(c1cccc(F)c1)N1CCN(c2nc(-c3cccnc3)nc3ccccc23)CC1 do in these assays?
697 NFkB inh: inactive; Gli-Sufu block: inactive; Jurkat NFkB inh: inactive; TAG inh: inactive; Cardio protect: 59; COUP-TFII inh: inactive

Results for CN1OC[C@@H]2CN[C@H](c3ccc(N4CCCCC4)cc3)C[C@@H]21 ?
COUP-TFII inh: inactive

How did Cc1ccccc1C(=O)/C(C#N)=N/Nc1c(C)n(C)n(-c2ccccc2)c1=O do in these assays?
Gli-Sufu block: inactive; Cardio protect: 64.3; COUP-TFII inh: inactive

How did CNc1ccccc1C(C)(C)c1cc(-c2cccc([N+](=O)[O-])c2)no1 do in these assays?
697 NFkB inh: inactive; Gli-Sufu block: inactive; Jurkat NFkB inh: inactive; TAG inh: inactive; Cardio protect: inactive; COUP-TFII inh: inactive

Results for COc1ccc(S(=O)(=O)/C(C#N)=C/Nc2ccccc2F)cc1 ?
697 NFkB inh: inactive; Gli-Sufu block: inactive; Jurkat NFkB inh: inactive; Cardio protect: inactive; COUP-TFII inh: inactive

How did CC(C)C(=O)NC(c1ccco1)c1ccc2cccnc2c1O (stereo not drawn) do in these assays?
697 NFkB inh: inactive; Gli-Sufu block: inactive; Jurkat NFkB inh: inactive; TAG inh: 72; Cardio protect: inactive; COUP-TFII inh: inactive

How did CC(C)CNC(=O)OCc1cn(Cc2cc(F)cc(F)c2)nn1 do in these assays?
COUP-TFII inh: inactive

How did Cn1c2ccccc2c2cc(/C=N/NC(=O)c3cc(O)ccc3O)ccc21 do in these assays?
697 NFkB inh: inactive; Gli-Sufu block: inactive; Jurkat NFkB inh: inactive; TAG inh: inactive; Cardio protect: 53; COUP-TFII inh: inactive

What do the screens show for `CN(C)[C@@H]1CCN(c2cccc3c2S(=O)(=O)N(C2CC2)CCCO3)C1`?
COUP-TFII inh: inactive

What do the screens show for `O=C(CNC(=O)c1cccc(Br)c1)N/N=C/c1cccs1`?
697 NFkB inh: inactive; Gli-Sufu block: inactive; Jurkat NFkB inh: inactive; Cardio protect: inactive; COUP-TFII inh: inactive

How did Cc1ccc(C(=O)N2CCC[C@@H]2C(=O)N2CCC[C@@H]2C(=O)NCc2ccccc2)cc1 do in these assays?
COUP-TFII inh: inactive

What do the screens show for `CCCCCCCCN1C(=O)[C@@H](CC(=O)NCCC(C)C)C[C@@]2(C(=O)OC)C1=C[C@H](COCc1ccccc1)O[C@@H]2C`?
COUP-TFII inh: inactive

Results for Cc1sc2nc[nH]c(=S)c2c1-c1ccccc1 ?
697 NFkB inh: inactive; Gli-Sufu block: inactive; Jurkat NFkB inh: inactive; TAG inh: inactive; Cardio protect: 66; COUP-TFII inh: inactive

How did C=CCOc1ccccc1C1C2=C(CC(C)(C)CC2=O)Nc2c1c(=O)n(C)c(=O)n2C (stereo not drawn) do in these assays?
697 NFkB inh: inactive; Gli-Sufu block: inactive; Jurkat NFkB inh: inactive; TAG inh: inactive; Cardio protect: inactive; COUP-TFII inh: inactive
